{
  "source": "PubChem BioAssay (Tox21)",
  "note": "Inconclusive results are not listed. Entries that show only a call come without a potency. Active and inactive are the calls of the source. Unless noted, calls come from the whole dose curve.",
  "data": [
    {"target": "KiSS-1 receptor (Homo sapiens) (UniProt Q969F8)", "sequence (Q969F8 whole entry, looked up)": "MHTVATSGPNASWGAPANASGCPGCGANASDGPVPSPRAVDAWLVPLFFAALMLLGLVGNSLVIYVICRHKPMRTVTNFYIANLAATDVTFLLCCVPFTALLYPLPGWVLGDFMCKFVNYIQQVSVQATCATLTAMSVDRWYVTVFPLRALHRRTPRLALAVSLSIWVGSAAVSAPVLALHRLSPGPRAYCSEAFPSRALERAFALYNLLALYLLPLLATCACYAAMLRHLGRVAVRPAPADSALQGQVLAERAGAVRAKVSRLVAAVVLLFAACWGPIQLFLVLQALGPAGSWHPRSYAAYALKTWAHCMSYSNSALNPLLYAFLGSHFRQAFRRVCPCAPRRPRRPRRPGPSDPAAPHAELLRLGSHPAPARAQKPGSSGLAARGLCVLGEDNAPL", "assay": "Human kisspeptin (KISS1R) small molecule agonists, calcium flux assay in KISS1R-HEK293 cells (AID 1920064; active = well fitted activation curve with a large enough effect in the repeat runs)", "details": "KISS1R-HEK293, calcium flux fluorescence, agonist; series mostly up to 76.8 µM", "procedure,_shortened": "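Intracellular calcium mobilization in KISS1R-HEK293 cells was recorded by fluorescence (Ex/Em 480/540) for 3 min following compound addition to cells pre-loaded 1 h with calcium dye.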", "values": [
      {"smiles": "CCC(=O)Oc1ccc2c(c1)CC[C@@H]1[C@@H]2CC[C@@]2(C)[C@H]1C[C@@H](OC(=O)CC)[C@@H]2OC(=O)CC", "outcome": "inactive"},
      {"smiles": "C[C@H](O)C(=O)Nc1c(I)c(C(=O)NC(CO)CO)c(I)c(C(=O)NC(CO)CO)c1I", "outcome": "inactive"},
      {"smiles": "CC1(C)CCC(C)(C)c2cc(NC(=O)c3ccc(C(=O)O)cc3)ccc21", "outcome": "inactive"},
      {"smiles": "O=C=NCc1cccc(CN=C=O)c1", "activation": "0.462% [at 15.8 µM] (inactive)"},
      {"smiles": "CCCCC(=O)O[C@]1(C(=O)CO)CC[C@H]2[C@@H]3CCC4=CC(=O)CC[C@]4(C)[C@H]3[C@@H](O)C[C@@]21C", "outcome": "inactive"},
      {"smiles": "CC[C@H](NC(C)C)[C@H](O)c1ccc(O)c2[nH]c(=O)ccc12", "outcome": "inactive"},
      {"smiles": "O=[N+]([O-])c1ccc(CO)cc1", "outcome": "inactive"},
      {"smiles": "CCN(CC)c1ccc(C=O)cc1", "outcome": "inactive"},
      {"smiles": "O=c1[nH]c(=O)n([C@H]2O[C@H](CO)[C@@H](O)[C@@H]2O)cc1/C=C\\Br", "outcome": "inactive"},
      {"smiles": "O=C(O)c1cc(O)c2c(c1)C(=O)c1cccc(O)c1C2=O", "outcome": "inactive"},
      {"smiles": "CC(=O)Nc1ccc(N)cc1", "outcome": "inactive"},
      {"smiles": "Nc1ccccc1O", "outcome": "inactive"},
      {"smiles": "CCCCCCCCCC=O", "outcome": "inactive"},
      {"smiles": "CN1CCN(c2c(F)cc3c(=O)c(C(=O)O)cn4c3c2OCN4C)CC1", "activation": "-1.38% [at 15.8 µM] (inactive)"},
      {"smiles": "COc1ccc2sc(C(=O)Nc3nnn[nH]3)c(OC(C)C)c2c1", "outcome": "inactive"}
    ]},
    {"tested_on": "not listed separately", "assay": "G protein-coupled receptor (GPCR) small molecule agonists, calcium flux assay: HEK293 wild type cell line counter screen (AID 1920065)", "details": "HEK293 WT calcium flux, fluorescence, agonist mode; series mostly up to 57.6 µM", "procedure,_shortened": "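In this agonist-mode screen, ATP is the positive control and DMSO the vehicle. Cells grow 18 h before a 1 h dye incubation at 37 C; signal is taken at Ex/Em 480/540 over 3 min.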", "values": [
      {"smiles": "c1cc2c3c(c1)ccc1cccc(c13)C2", "outcome": "inactive"},
      {"smiles": "CCOC(=O)N1CCC(Nc2ccc(Cl)cc2N)CC1", "outcome": "inactive"},
      {"smiles": "CCCCCC(=O)OCCc1ccccc1", "outcome": "inactive"},
      {"smiles": "COc1cc(C(C)C)ccc1C", "activation": "-0.338% [at 11.8 µM] (inactive)"},
      {"smiles": "CCCCCCCCCCOCC(O)CN", "note": "(stereo not given)", "outcome": "inactive"},
      {"smiles": "CC(C)(Oc1ccc(Cl)cc1)C(=O)OCCCOC(=O)C(C)(C)Oc1ccc(Cl)cc1", "outcome": "inactive"},
      {"smiles": "CCCCCCCC(=O)Oc1c(Br)cc(C#N)cc1Br", "outcome": "inactive"},
      {"smiles": "O=C(C(Cl)Cl)N1CCOC12CCCCC2", "outcome": "inactive"},
      {"smiles": "COc1ccc(-c2coc3cc(O)ccc3c2=O)cc1", "outcome": "inactive"},
      {"smiles": "COc1ccc2nc(SCc3ncc(C)c(OC)c3C)[nH]c2c1", "outcome": "inactive"},
      {"smiles": "O=S(=O)(O)c1ccc(Cl)cc1", "outcome": "inactive"},
      {"smiles": "CC(C)OC(=O)C(C)N(C(=O)c1ccccc1)c1ccc(F)c(Cl)c1", "note": "(stereo not given)", "outcome": "inactive"},
      {"smiles": "CCOC(=O)c1c(N)sc2c1CCN(Cc1ccccc1)C2", "outcome": "inactive"},
      {"smiles": "CN(C)CCCCl", "outcome": "inactive"},
      {"smiles": "CCCCNc1c(C(=O)OCC)c(C)nc2c1cnn2CC", "outcome": "inactive"},
      {"smiles": "C=C(C)C(=O)OC1CC(C)CC(C)(C)C1", "note": "(stereo not given)", "outcome": "inactive"},
      {"smiles": "Nc1cc(C(=O)O)ccc1Cl", "outcome": "inactive"},
      {"smiles": "O=C(NC1CCN(CCc2c[nH]c3ccccc23)CC1)c1ccccc1", "outcome": "inactive"},
      {"smiles": "O=C(O)CCCc1c[nH]c2ccccc12", "outcome": "inactive"},
      {"smiles": "NC(CO)C(=O)NNCc1ccc(O)c(O)c1O", "note": "(stereo not given)", "outcome": "inactive"},
      {"smiles": "CCN(CC)c1cccc(C)c1", "outcome": "inactive"},
      {"smiles": "CCCC(C)c1ccccc1O", "note": "(stereo not given)", "outcome": "inactive"},
      {"smiles": "CCO[Si](C)(CCCOCC1CO1)OCC", "note": "(stereo not given)", "outcome": "inactive"},
      {"smiles": "O=C(O)c1cn(C2CC2)c2cc(Cl)c(F)cc2c1=O", "outcome": "inactive"},
      {"smiles": "CCCC(=O)O[C@]1(C(=O)CC)CC[C@H]2[C@@H]3CCC4=CC(=O)CC[C@]4(C)[C@H]3[C@@H](O)C[C@@]21C", "outcome": "inactive"},
      {"smiles": "CCC(=O)Oc1ccc2c(c1)CC[C@@H]1[C@@H]2CC[C@@]2(C)[C@H]1C[C@@H](OC(=O)CC)[C@@H]2OC(=O)CC", "outcome": "inactive"},
      {"smiles": "C[C@H](O)C(=O)Nc1c(I)c(C(=O)NC(CO)CO)c(I)c(C(=O)NC(CO)CO)c1I", "outcome": "inactive"},
      {"smiles": "CC1(C)CCC(C)(C)c2cc(NC(=O)c3ccc(C(=O)O)cc3)ccc21", "outcome": "inactive"},
      {"smiles": "O=C=NCc1cccc(CN=C=O)c1", "activation": "0.869% [at 11.8 µM] (inactive)"},
      {"smiles": "CCCCC(=O)O[C@]1(C(=O)CO)CC[C@H]2[C@@H]3CCC4=CC(=O)CC[C@]4(C)[C@H]3[C@@H](O)C[C@@]21C", "outcome": "inactive"},
      {"smiles": "CC[C@H](NC(C)C)[C@H](O)c1ccc(O)c2[nH]c(=O)ccc12", "outcome": "inactive"},
      {"smiles": "O=[N+]([O-])c1ccc(CO)cc1", "outcome": "inactive"},
      {"smiles": "CCN(CC)c1ccc(C=O)cc1", "outcome": "inactive"},
      {"smiles": "O=c1[nH]c(=O)n([C@H]2O[C@H](CO)[C@@H](O)[C@@H]2O)cc1/C=C\\Br", "outcome": "inactive"},
      {"smiles": "O=C(O)c1cc(O)c2c(c1)C(=O)c1cccc(O)c1C2=O", "outcome": "inactive"},
      {"smiles": "CC(=O)Nc1ccc(N)cc1", "outcome": "inactive"},
      {"smiles": "Nc1ccccc1O", "outcome": "inactive"},
      {"smiles": "CCCCCCCCCC=O", "outcome": "inactive"},
      {"smiles": "CN1CCN(c2c(F)cc3c(=O)c(C(=O)O)cn4c3c2OCN4C)CC1", "activation": "-0.0119% [at 11.8 µM] (inactive)"},
      {"smiles": "COc1ccc2sc(C(=O)Nc3nnn[nH]3)c(OC(C)C)c2c1", "outcome": "inactive"}
    ]},
    {"tested_on": "not listed separately", "assay": "p53 small molecule agonists, cell-based qHTS assay with human liver microsomes (AID 1963577);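 note: p53 response element beta-lactamase reporter cells with liver microsomes plus NADPH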", "details": "HCT-116 p53RE-bla with human liver microsomes, ratio, 16 h; series mostly up to 66 µM", "procedure,_shortened": "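HLM-supplemented p53RE-bla reporter assay: 16 h compound exposure at 37 C, microsomes and NADPH each 0.5 mg/mL final, read by fluorescence intensity.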", "values": [
      {"smiles": "c1cc2c3c(c1)ccc1cccc(c13)C2", "Potency": "inactive"},
      {"smiles": "CCOC(=O)N1CCC(Nc2ccc(Cl)cc2N)CC1", "Potency": "inactive"},
      {"smiles": "CCCCCC(=O)OCCc1ccccc1", "Potency": "inactive"},
      {"smiles": "COc1cc(C(C)C)ccc1C", "activation": "-9.12% [at 13.5 µM] (inactive)"},
      {"smiles": "CCCCCCCCCCOCC(O)CN", "note": "(stereo not given)", "Potency": "inactive"},
      {"smiles": "CC(C)(Oc1ccc(Cl)cc1)C(=O)OCCCOC(=O)C(C)(C)Oc1ccc(Cl)cc1", "Potency": "inactive"},
      {"smiles": "CCCCCCCC(=O)Oc1c(Br)cc(C#N)cc1Br", "Potency": "inactive"},
      {"smiles": "O=C(C(Cl)Cl)N1CCOC12CCCCC2", "Potency": "inactive"},
      {"smiles": "COc1ccc(-c2coc3cc(O)ccc3c2=O)cc1", "Potency": "inactive"},
      {"smiles": "COc1ccc2nc(SCc3ncc(C)c(OC)c3C)[nH]c2c1", "Potency": "inactive"},
      {"smiles": "O=S(=O)(O)c1ccc(Cl)cc1", "Potency": "inactive"},
      {"smiles": "CC(C)OC(=O)C(C)N(C(=O)c1ccccc1)c1ccc(F)c(Cl)c1", "note": "(stereo not given)", "Potency": "inactive"},
      {"smiles": "CCOC(=O)c1c(N)sc2c1CCN(Cc1ccccc1)C2", "Potency": "inactive"},
      {"smiles": "CN(C)CCCCl", "Potency": "inactive"},
      {"smiles": "CCCCNc1c(C(=O)OCC)c(C)nc2c1cnn2CC", "Potency": "inactive"},
      {"smiles": "C=C(C)C(=O)OC1CC(C)CC(C)(C)C1", "note": "(stereo not given)", "Potency": "inactive"},
      {"smiles": "Nc1cc(C(=O)O)ccc1Cl", "Potency": "inactive"},
      {"smiles": "O=C(NC1CCN(CCc2c[nH]c3ccccc23)CC1)c1ccccc1", "Potency": "inactive"},
      {"smiles": "O=C(O)CCCc1c[nH]c2ccccc12", "Potency": "inactive"},
      {"smiles": "NC(CO)C(=O)NNCc1ccc(O)c(O)c1O", "note": "(stereo not given)", "Potency": "inactive"},
      {"smiles": "CCN(CC)c1cccc(C)c1", "Potency": "inactive"},
      {"smiles": "CCCC(C)c1ccccc1O", "note": "(stereo not given)", "Potency": "inactive"},
      {"smiles": "CCO[Si](C)(CCCOCC1CO1)OCC", "note": "(stereo not given)", "Potency": "inactive"},
      {"smiles": "O=C(O)c1cn(C2CC2)c2cc(Cl)c(F)cc2c1=O", "Potency": "inactive"},
      {"smiles": "CCCC(=O)O[C@]1(C(=O)CC)CC[C@H]2[C@@H]3CCC4=CC(=O)CC[C@]4(C)[C@H]3[C@@H](O)C[C@@]21C", "Potency": "inactive"},
      {"smiles": "CCC(=O)Oc1ccc2c(c1)CC[C@@H]1[C@@H]2CC[C@@]2(C)[C@H]1C[C@@H](OC(=O)CC)[C@@H]2OC(=O)CC", "Potency": "inactive"},
      {"smiles": "C[C@H](O)C(=O)Nc1c(I)c(C(=O)NC(CO)CO)c(I)c(C(=O)NC(CO)CO)c1I", "Potency": "inactive"},
      {"smiles": "CC1(C)CCC(C)(C)c2cc(NC(=O)c3ccc(C(=O)O)cc3)ccc21", "Potency": "inactive"},
      {"smiles": "O=C=NCc1cccc(CN=C=O)c1", "activation": "-0.418% [at 13.5 µM] (inactive)"},
      {"smiles": "CCCCC(=O)O[C@]1(C(=O)CO)CC[C@H]2[C@@H]3CCC4=CC(=O)CC[C@]4(C)[C@H]3[C@@H](O)C[C@@]21C", "Potency": "inactive"},
      {"smiles": "CC[C@H](NC(C)C)[C@H](O)c1ccc(O)c2[nH]c(=O)ccc12", "Potency": "inactive"},
      {"smiles": "O=[N+]([O-])c1ccc(CO)cc1", "Potency": "inactive"},
      {"smiles": "CCN(CC)c1ccc(C=O)cc1", "Potency": "inactive"},
      {"smiles": "O=c1[nH]c(=O)n([C@H]2O[C@H](CO)[C@@H](O)[C@@H]2O)cc1/C=C\\Br", "Potency": "inactive"},
      {"smiles": "O=C(O)c1cc(O)c2c(c1)C(=O)c1cccc(O)c1C2=O", "Potency": "inactive"},
      {"smiles": "CC(=O)Nc1ccc(N)cc1", "Potency": "inactive"},
      {"smiles": "Nc1ccccc1O", "Potency": "inactive"},
      {"smiles": "CCCCCCCCCC=O", "Potency": "inactive"},
      {"smiles": "CN1CCN(c2c(F)cc3c(=O)c(C(=O)O)cn4c3c2OCN4C)CC1", "activation": "0.808% [at 13.5 µM] (inactive)"},
      {"smiles": "COc1ccc2sc(C(=O)Nc3nnn[nH]3)c(OC(C)C)c2c1", "Potency": "inactive"}
    ]}
  ]
}
